Unmarked numbers belong to inactive results. Cut-off read from the data, not from the text of the source: active = log2 fold change growth below about -1.8; inactive = the rest.
test: C. elegans growth inhibition, whole organism, log2 fold change (AID 1259336); conditions: anthelmintic screen, hits give low values;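 note: growth scored by imaging after five days at 20 °C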

| Structure (SMILES) | log2 fold change growth |
| --- | --- |
| CC(C)(CN)c1nc(-c2ccc(Cl)c(O)c2)c(-c2ccnc(N)n2)[nH]1 | -0.414 |
| COc1cccc(-c2nc3c(N4CCCC4)cccc3n2C[C@H]2CCCN2)n1 | 0.434 |
| CCCc1ccc(S(=O)(=O)Nc2ccc(CN3CCN(CC4CC4)CC3)cc2)cc1 | 0.319 |
| CCc1nc2ccc(C(=O)NCc3ccc4c(c3)OCO4)cn2c1N(C)Cc1cccs1 | -0.917 |
| Nc1cccnc1Nc1ccc(Cl)cc1 | 0.497 |
| CC(C)(C)n1nc(Cc2ccc(F)c(Cl)c2)c2c(N)ncnc21 | -1.01 |
| COC(=O)c1cccc2oc(-c3cccc(OC)c3NC(=O)c3cc(-c4ccccc4)on3)nc12 | -0.13 |
| COc1ccc(-c2cc(NC(=O)c3ccc(F)cc3Cl)ccc2OC)cc1 | 0.039 |
| CCc1cc(=O)n(C)c(S[C@@H](C)C(=O)Nc2ccc(F)cc2)n1 | -0.417 |
| COc1cccc2c(C)nc(N=C(N)N)nc12 | 0.0276 |
| Oc1c(I)cc(I)c2cccnc12 | 0.0616 |
| CCCNC(=O)N1CCC2(CC1)CC(=O)c1cc(C)ccc1O2 | -0.181 |
| CC(C)N=c1cc2n(-c3ccc(Cl)cc3)c3ccccc3nc-2cc1Nc1ccc(Cl)cc1 | 0.0581 |
| C[C@@H](C(=O)Nc1ccc2oc(-c3ccncc3)nc2c1)c1ccccc1 | 0.0616 |
| Nc1ncnc2n[nH]c(Cc3cccc4ccccc34)c12 | 0.242 |
| Cc1cc(C)n(-c2ccc(NC(=O)C3CCN(Cc4cnc(C)s4)CC3)cc2)n1 | 0.442 |
| CN1CCCN([C@@H](c2ccccc2)c2ccc(Cl)cc2)CC1 | 0.517 |
| CC(C)(C(=O)Nc1ccc(F)cc1)n1cc(-c2ccccc2F)cn1 | 0.0447 |
| O=C(c1ccc(NCCO)cc1)C1C[C@H]1c1ccc(Cl)cc1 (some centres undefined) | -0.319 |
| C[C@@H](c1cc(Cl)cc(Cl)c1)N(C)c1ncc2c(N)nc(N)nc2n1 | -0.371 |
| COc1nc2ccc(Br)cc2cc1[C@@H](c1ccccc1)[C@@](O)(CCN(C)C)c1cccc2ccccc12 | 0.248 |
| COc1ccc(S(=O)(=O)Nc2ccc(CN3CCN(C(=O)c4cccc(C#N)c4)CC3)cc2)cc1 | 0.00585 |
| CS(=O)(=O)N1CCC(CCn2nc(Cc3cccc4ccccc34)c3c(N)ncnc32)CC1 | -1.16 |
| Cc1ccc(NC(=O)c2nc[nH]c2C(=O)Nc2nc3ccccc3[nH]2)c(C)c1 | -0.815 |
